Results published in the supplement of paper PMC10849652.
The full data set covers some 7,900 targets. This sample favours those with a hit. About 0.6% of all pairs of compound and target were hits.

Legend:
Assay in all cases: log2 fold change, soluble protein after heating vs DMSO (PISA); higher = thermal stabilisation; K562 cells, 10 uM, 30 min; active = over 0.2 and 3.5 SD of the protein, either way, in both replicates (recomputed)
[1] = compound: CC1=C(C=C(C=C1)NC(=O)C2=CC(=CC=C2)C(C)(C)C#N)NC3=CC4=C(C=C3)N=CN(C4=O)C
How it was run: (§1)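 K562 cells at 2×10^6 cells/mL were exposed to 10 μM compound for 30 min, then aliquots were heated for 3 min across 48°C-58°C, pooled, and extracted in PBS containing 0.5% NP-40 at 4°C. The supernatant after 21,000xg for 90 min was taken as soluble protein and measured by TMTpro 16plex LC-MS/MS with channel sums equalised. Thermal stability is reported relative to control samples, with values from duplicates. Fold changes are given on a log2 scale.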

[2] = compound: CC1=C(C=C(C=C1)NC(=O)C2=CC(=CC=C2)N(C)C)NC(=O)C3=CC=C(C=C3)O
How it was run: as §1

[3] = compound: CC1=CC=C(C=C1)SC2=C3C=C(SC3=CN=C2)C(=O)N
How it was run: as §1

[4] = compound: CC1=NC(=CC=C1)C2=C(N=C(N2)C(C)(C)C)C3=CC4=NC=CN=C4C=C3
How it was run: as §1

Nexturastat A = compound: CCCCN(Cc1ccc(C(=O)NO)cc1)C(=O)Nc1ccccc1 [Nexturastat A]
How it was run: as §1

vemurafenib = compound: CCCS(=O)(=O)Nc1ccc(F)c(C(=O)c2c[nH]c3ncc(-c4ccc(Cl)cc4)cc23)c1F [vemurafenib]
How it was run: as §1

[5] = compound: CCCS(=O)(=O)Nc1ccc(F)c(C(=O)c2c[nH]c3ncc(Cl)cc23)c1F
How it was run: as §1

[6] = compound: CCCc1cc(C)[nH]c(=O)c1CNC(=O)c1cc(-c2ccnc(N3CCN(C)CC3)c2)cc2c1cnn2C(C)C
How it was run: as §1

givinostat = compound: CCN(CC)Cc1ccc2cc(COC(=O)Nc3ccc(C(=O)NO)cc3)ccc2c1 [givinostat]
How it was run: as §1

barasertib = compound: CCN(CCCOc1ccc2c(Nc3cc(CC(=O)Nc4cccc(F)c4)[nH]n3)ncnc2c1)CCOP(=O)(O)O [barasertib]
How it was run: as §1

Measured: log2 fold change

LPIN1 isoform 7 (UniProt Q14693)
inactive: [1] -0.022 | [2] 0.018 | [3] -0.022 | [4] -0.026 | Nexturastat A -0.023 | vemurafenib -0.004 | [5] 0.015 | [6] 0.029 | givinostat 0.012 | barasertib 0.023

LENG8 (UniProt Q96PV6)
inactive: [1] 0.112 | [2] -0.201 | [4] 0.009 | Nexturastat A -0.139 | vemurafenib 0.146 | [6] 0.066 | givinostat 0.09 | barasertib 0.173

KMT2C isoform 3 (UniProt Q8NEZ4)
inactive: [1] -0.053 | [2] -0.07 | Nexturastat A -0.046 | vemurafenib -0.103 | [6] -0.033 | givinostat 0.011 | barasertib -0.003

IKZF1 isoform 2 (UniProt Q13422)
inactive: [1] 0.141 | [2] -0.068 | vemurafenib 0.095 | [6] -0.002 | givinostat -0.135 | barasertib -0.08

ITM2C (UniProt Q9NQX7)
inactive: [1] 0.096 | [2] 0.004 | [3] 0.187 | Nexturastat A 0.084 | vemurafenib 0.006 | [5] -0.014 | givinostat 0.09 | barasertib 0.057

LUC7L3 (UniProt O95232)
inactive: [1] -0.046 | [2] 0.034 | [3] -0.036 | [4] 0.086 | Nexturastat A -0.008 | vemurafenib 0.024 | [5] 0.013 | [6] -0.009 | givinostat 0.003 | barasertib 0.022

MCM10 (UniProt Q7L590)
UniProt Q7L590, sequence (Q7L590 whole entry, looked up): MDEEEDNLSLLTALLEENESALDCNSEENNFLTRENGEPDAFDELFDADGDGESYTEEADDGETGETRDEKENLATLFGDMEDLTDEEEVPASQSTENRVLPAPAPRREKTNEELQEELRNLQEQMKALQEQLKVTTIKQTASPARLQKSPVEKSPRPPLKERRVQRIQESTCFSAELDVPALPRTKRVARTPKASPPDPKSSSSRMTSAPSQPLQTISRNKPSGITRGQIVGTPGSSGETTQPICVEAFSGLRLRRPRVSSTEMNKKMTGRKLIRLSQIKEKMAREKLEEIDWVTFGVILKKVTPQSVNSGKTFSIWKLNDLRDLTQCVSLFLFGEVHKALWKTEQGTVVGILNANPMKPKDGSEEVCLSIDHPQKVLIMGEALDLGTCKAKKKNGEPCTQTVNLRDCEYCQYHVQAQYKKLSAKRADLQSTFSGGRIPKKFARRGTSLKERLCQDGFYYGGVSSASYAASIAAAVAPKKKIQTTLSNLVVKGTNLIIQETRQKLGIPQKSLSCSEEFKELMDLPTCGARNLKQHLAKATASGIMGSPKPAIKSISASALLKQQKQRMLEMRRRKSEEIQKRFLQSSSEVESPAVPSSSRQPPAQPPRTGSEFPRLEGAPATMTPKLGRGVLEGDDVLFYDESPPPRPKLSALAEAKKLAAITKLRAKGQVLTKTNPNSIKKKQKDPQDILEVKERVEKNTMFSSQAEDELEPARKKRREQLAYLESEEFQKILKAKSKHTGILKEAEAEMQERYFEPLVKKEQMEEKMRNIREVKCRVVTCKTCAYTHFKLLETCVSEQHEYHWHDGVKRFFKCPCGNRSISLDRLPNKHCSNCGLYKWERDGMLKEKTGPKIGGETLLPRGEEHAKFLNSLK
inactive: [1] 0.209 | [3] 0.166 | [4] 0.155 | Nexturastat A 0.028 | vemurafenib -0.016 | [5] 0.217 | [6] -0.037 | givinostat -0.065 | barasertib -0.012

MAP4 (UniProt P27816)
inactive: [1] -0.006 | [2] 0.007 | [3] -0.018 | [4] -0.01 | Nexturastat A 0.003 | vemurafenib -0.018 | [5] -0.007 | [6] 0.002 | givinostat -0.004 | barasertib -0.046

LPCAT3 (UniProt Q6P1A2)
inactive: [2] -0.029 | [3] 0.052 | [4] 0.033 | Nexturastat A -0.226 | vemurafenib -0.019 | [5] 0.036 | [6] 0.089 | givinostat 0.031 | barasertib -0.005
active: [1] 0.289

MAP3K20 isoform 2 (UniProt Q9NYL2)
inactive: [3] -0.038 | [4] 0.295 | Nexturastat A 0.16 | [5] 0.044 | [6] -0.017 | givinostat 0.003
active: [1] -0.375

MASTL (UniProt Q96GX5)
inactive: [1] 0.032 | [2] 0.187 | [4] -0.056 | Nexturastat A -0.149 | vemurafenib -0.028 | [6] -0.032 | givinostat -0.038 | barasertib -0.013

MARK2 (UniProt E9PC69)
inactive: [1] -0.011 | [2] -0.018 | [3] 0.094 | [4] 0.06 | Nexturastat A 0.025 | vemurafenib -0.005 | [5] -0.034 | givinostat 0.132 | barasertib 0.034

MED7 (UniProt O43513)
inactive: [1] 0.049 | [2] -0.023 | [3] -0.009 | [4] 0.015 | Nexturastat A 0.212 | vemurafenib -0.021 | [5] -0.093 | givinostat -0.008 | barasertib -0.149

MARCHF3 (UniProt Q86UD3)
inactive: [1] 0.001 | [3] -0.008 | Nexturastat A 0.081 | [5] -0.01 | barasertib 0.025

MCOLN3 (UniProt Q8TDD5)
inactive: [2] 0.013 | [3] 0.15 | [5] 0.014 | [6] -0.481 | givinostat 0.221 | barasertib -0.171

LAMP2 isoform 2 (UniProt P13473)
UniProt P13473, sequence (P13473 whole entry, looked up): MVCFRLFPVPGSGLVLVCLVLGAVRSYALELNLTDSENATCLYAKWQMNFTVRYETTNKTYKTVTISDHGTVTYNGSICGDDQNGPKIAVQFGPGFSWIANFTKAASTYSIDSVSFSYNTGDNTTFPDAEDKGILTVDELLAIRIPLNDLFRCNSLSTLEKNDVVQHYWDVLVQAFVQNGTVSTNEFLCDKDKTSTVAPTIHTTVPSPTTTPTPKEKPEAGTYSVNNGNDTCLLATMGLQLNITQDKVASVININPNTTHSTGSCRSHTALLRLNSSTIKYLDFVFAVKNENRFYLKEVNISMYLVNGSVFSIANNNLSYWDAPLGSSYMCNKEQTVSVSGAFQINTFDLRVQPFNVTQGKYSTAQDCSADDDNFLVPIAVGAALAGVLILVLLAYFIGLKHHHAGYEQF
inactive: [3] -0.07 | [4] 0.003 | Nexturastat A -0.015 | vemurafenib -0.082 | [5] -0.093 | [6] -0.071 | givinostat -0.158 | barasertib 0

MFSD8 (UniProt Q8NHS3)
UniProt Q8NHS3, sequence (Q8NHS3 whole entry, looked up): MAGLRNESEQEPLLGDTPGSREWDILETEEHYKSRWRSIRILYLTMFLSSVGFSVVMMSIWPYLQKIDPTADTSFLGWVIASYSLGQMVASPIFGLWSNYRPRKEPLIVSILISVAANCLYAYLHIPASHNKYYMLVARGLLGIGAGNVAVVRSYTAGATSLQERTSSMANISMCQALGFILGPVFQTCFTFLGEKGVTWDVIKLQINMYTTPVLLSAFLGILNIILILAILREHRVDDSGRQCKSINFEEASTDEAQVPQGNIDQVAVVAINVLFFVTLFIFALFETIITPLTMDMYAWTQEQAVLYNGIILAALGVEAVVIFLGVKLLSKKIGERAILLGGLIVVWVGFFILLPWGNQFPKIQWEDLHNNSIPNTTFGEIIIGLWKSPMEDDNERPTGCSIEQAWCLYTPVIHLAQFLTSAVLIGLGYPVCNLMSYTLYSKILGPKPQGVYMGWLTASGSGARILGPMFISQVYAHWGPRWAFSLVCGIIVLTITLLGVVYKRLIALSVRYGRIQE
inactive: [2] -0.026 | [3] 0.113 | [4] 0.011 | Nexturastat A -0.004 | vemurafenib 0.045 | [5] 0.151 | [6] -0.046 | givinostat 0.034 | barasertib -0.062

LRRFIP1 isoform 4 (UniProt Q32MZ4)
inactive: [4] 0.186 | Nexturastat A -0.077 | givinostat 0.011

KCNK5 (UniProt O95279)
inactive: [1] -0.114 | [3] 0.195 | [4] 0.084 | Nexturastat A 0.106 | [5] 0.1 | [6] 0.157 | givinostat -0.319 | barasertib 0.097

LSR (UniProt M0QZL9)
inactive: [1] -0.324 | Nexturastat A -0.157 | vemurafenib 0.024

MED29 (UniProt Q9NX70)
UniProt Q9NX70, sequence (Q9NX70 whole entry, looked up): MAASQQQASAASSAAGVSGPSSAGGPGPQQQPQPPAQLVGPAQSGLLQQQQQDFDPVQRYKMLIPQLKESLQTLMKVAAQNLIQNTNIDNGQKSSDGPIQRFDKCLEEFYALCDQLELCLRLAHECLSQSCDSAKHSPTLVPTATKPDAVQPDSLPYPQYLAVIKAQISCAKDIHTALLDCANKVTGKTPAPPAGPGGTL
inactive: [3] -0.075 | [5] 0.131 | [6] 0.025 | givinostat -0.076

IGFBP6 (UniProt P24592)
inactive: [2] 0.03 | vemurafenib 0.189

ILF3 (UniProt Q12906)
inactive: [1] 0.106 | [4] -0.177 | Nexturastat A 0.347 | [6] -0.232 | barasertib -0.241

MGRN1 isoform 2 (UniProt O60291)
UniProt O60291, sequence (O60291 whole entry, looked up): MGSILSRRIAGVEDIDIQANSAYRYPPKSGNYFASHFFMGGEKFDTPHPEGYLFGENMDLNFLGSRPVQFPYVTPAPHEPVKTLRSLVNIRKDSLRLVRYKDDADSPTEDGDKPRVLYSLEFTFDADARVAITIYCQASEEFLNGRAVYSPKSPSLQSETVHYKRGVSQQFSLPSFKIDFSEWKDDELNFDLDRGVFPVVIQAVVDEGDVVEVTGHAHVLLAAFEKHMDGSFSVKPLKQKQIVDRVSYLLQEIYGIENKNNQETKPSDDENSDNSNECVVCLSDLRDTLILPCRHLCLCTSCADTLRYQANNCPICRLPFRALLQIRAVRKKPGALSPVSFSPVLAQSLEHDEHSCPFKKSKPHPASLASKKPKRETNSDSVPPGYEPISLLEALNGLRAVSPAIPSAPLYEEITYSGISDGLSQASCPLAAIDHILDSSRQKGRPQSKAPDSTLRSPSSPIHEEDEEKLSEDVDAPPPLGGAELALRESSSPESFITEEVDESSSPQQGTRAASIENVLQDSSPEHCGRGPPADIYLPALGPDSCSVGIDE
inactive: [2] -0.059 | [3] 0.021 | [4] -0.02 | [5] -0.307 | givinostat 0.012 | barasertib 0

MELK (UniProt Q14680)
UniProt Q14680, sequence (Q14680 whole entry, looked up): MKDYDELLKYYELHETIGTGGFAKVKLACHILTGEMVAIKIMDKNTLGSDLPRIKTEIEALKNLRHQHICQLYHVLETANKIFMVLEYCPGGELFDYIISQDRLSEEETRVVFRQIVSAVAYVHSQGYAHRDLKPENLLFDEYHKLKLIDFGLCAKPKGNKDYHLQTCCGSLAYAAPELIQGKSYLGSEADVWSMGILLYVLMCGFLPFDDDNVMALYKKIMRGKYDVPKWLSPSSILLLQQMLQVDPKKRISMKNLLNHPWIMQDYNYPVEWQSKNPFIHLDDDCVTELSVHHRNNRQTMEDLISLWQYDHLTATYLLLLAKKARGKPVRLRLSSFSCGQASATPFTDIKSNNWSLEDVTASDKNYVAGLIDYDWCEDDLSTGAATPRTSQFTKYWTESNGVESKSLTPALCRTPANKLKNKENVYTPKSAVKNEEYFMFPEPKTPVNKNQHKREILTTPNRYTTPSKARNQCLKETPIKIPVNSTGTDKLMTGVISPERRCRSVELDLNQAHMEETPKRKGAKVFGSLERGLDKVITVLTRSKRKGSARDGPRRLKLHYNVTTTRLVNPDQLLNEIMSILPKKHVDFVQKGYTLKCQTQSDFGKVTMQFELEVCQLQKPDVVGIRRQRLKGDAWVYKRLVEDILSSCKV
inactive: [1] -0.026 | [3] 0.111 | [4] -0.015 | Nexturastat A 0.134 | [5] 0.02 | givinostat -0.023 | barasertib 0.048

LGALS8 isoform 2 (UniProt O00214)
inactive: [1] 0.01 | [4] -0.228 | Nexturastat A 0.288 | vemurafenib -0.013 | [6] -0.062 | givinostat 0.072 | barasertib 0.13

LEPROT (UniProt O15243)
inactive: Nexturastat A -0.02 | [6] -0.12 | givinostat -0.467

MAP4K2 (UniProt Q12851)
inactive: [1] -0.034 | [3] 0.079 | [4] 0.094 | [5] 0.043 | barasertib 0.218

MFAP3 (UniProt P55082)
inactive: [1] 0.038 | Nexturastat A 0.11 | vemurafenib -0.115 | barasertib 0.05

MFSD12 isoform 3 (UniProt Q6NUT3)
inactive: [1] 0.115 | givinostat -0.022

KIZ (UniProt Q2M2Z5)
inactive: [2] 0.057 | [3] 0.003 | [4] -0.068 | [5] -0.181

IKZF1 (UniProt R9R4D9)
inactive: [3] -0.116 | [4] 0.026 | [5] 0.033

MAP4K4 isoform 6 (UniProt O95819)
UniProt O95819, sequence (O95819 whole entry, looked up): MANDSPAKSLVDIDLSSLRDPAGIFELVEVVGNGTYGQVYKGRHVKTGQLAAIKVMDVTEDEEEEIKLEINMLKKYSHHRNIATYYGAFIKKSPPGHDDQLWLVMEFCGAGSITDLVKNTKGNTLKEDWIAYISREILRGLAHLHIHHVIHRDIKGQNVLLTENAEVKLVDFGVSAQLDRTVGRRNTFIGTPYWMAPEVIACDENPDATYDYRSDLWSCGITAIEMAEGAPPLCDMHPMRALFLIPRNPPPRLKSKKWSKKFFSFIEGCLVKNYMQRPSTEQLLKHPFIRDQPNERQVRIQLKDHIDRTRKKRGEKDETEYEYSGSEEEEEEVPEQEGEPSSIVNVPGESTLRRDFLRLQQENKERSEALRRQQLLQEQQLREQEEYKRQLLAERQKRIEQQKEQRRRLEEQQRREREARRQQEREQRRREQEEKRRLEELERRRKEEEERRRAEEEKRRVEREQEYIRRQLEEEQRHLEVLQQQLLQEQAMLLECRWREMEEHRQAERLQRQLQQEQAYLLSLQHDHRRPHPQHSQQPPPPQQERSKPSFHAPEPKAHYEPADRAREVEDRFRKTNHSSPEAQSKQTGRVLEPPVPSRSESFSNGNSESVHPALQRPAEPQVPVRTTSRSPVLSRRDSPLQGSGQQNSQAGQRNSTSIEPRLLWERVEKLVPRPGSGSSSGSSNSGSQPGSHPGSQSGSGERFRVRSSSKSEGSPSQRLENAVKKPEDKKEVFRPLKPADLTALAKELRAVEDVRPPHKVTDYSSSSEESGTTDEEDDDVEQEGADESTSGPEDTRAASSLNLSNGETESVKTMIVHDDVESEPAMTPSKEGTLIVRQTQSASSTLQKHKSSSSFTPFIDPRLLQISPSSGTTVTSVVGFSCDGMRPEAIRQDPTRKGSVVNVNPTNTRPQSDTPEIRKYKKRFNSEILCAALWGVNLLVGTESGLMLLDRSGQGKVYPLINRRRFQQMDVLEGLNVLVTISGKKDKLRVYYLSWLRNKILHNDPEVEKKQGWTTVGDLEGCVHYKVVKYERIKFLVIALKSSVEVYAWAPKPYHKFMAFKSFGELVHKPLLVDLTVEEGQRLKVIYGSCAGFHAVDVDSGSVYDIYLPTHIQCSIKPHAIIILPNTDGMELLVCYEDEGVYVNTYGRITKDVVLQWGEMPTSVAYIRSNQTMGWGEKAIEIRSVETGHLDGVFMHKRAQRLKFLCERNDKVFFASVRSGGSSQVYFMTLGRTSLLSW
inactive: [1] -0.031 | vemurafenib -0.052 | [6] 0.393

LSR isoform 3 (UniProt Q86X29)
inactive: [1] -0.232 | [3] 0.04 | [5] 0.158 | [6] -0.081

KIF21A (UniProt H0YI78)
inactive: [2] -0.001 | givinostat 0.447

MAP2K5 (UniProt Q13163)
inactive: [2] -0.085 | [4] 0.017

MAPK7 (UniProt Q13164)
inactive: [4] -0.169 | Nexturastat A 0.275

KXD1 (UniProt Q9BQD3)
UniProt Q9BQD3, sequence (Q9BQD3 whole entry, looked up): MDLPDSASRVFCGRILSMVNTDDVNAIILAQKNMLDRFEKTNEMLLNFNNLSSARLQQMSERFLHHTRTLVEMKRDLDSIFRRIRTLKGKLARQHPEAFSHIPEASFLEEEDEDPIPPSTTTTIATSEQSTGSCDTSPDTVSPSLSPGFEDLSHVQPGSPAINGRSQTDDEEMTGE
inactive: [2] -0.025 | [3] 0 | Nexturastat A -0.223 | vemurafenib 0.092 | [5] 0.059 | [6] 0.072 | givinostat 0.094 | barasertib -0.021

LRRCC1 (UniProt Q9C099)
inactive: [2] 0.039

MAGEA8 (UniProt P43361)
inactive: [2] 0.009 | [3] 0.02 | [4] 0.072 | vemurafenib 0.031 | [5] 0.197 | givinostat 0.034 | barasertib -0.123

MAGED1 isoform 2 (UniProt Q9Y5V3)
active: Nexturastat A 0.608
inactive: [1] 0.003 | [3] 0.1 | vemurafenib -0.236 | [5] 0.198 | givinostat 0.006

LOX (UniProt P28300)
inactive: [6] -0.269 | givinostat 0.087 | barasertib -0.129

IPP (UniProt Q9Y573)
inactive: barasertib -0.139

ING5 (UniProt Q8WYH8)
inactive: [3] 0.058 | [4] -0.052 | [5] -0.011 | [6] -0.237 | givinostat 0.316

MAPRE3 isoform 2 (UniProt Q9UPY8)
inactive: [3] -0.075 | [4] -0.065 | [5] 0.029

LIN52 (UniProt Q52LA3)
inactive: [6] 0.123

KIF1B isoform 3 (UniProt O60333)
inactive: vemurafenib -0.244 | [6] -0.006

LDLRAP1 (UniProt Q5SW96)
inactive: [2] -0.028 | [4] -0.102 | givinostat 0.284 | barasertib 0.146

MBLAC1 (UniProt A4D2B0)
inactive: [2] 0.079 | [3] -0.093 | [4] -0.098 | vemurafenib 0.029 | [5] -0.008 | [6] 0.059 | givinostat -0.04 | barasertib -0.016

MAPK11 (UniProt Q15759)
inactive: [2] 0.094 | [4] 0.045 | givinostat 0.131

LAPTM4B (UniProt Q86VI4)
UniProt Q86VI4, sequence (Q86VI4 whole entry, looked up): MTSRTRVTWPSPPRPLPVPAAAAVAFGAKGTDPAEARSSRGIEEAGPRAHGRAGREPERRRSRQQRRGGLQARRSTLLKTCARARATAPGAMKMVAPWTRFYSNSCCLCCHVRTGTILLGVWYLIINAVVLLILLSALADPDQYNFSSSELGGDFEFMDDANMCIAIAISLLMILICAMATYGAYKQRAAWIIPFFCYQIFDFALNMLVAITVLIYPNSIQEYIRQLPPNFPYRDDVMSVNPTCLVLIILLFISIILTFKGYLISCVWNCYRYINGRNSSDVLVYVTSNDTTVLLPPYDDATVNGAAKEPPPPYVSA
inactive: [1] 0 | [6] -0.228 | givinostat 0.128 | barasertib 0.002

ITPRID2 (UniProt P28290)
inactive: [2] -0.003 | [3] -0.103 | [4] -0.065 | Nexturastat A -0.188 | vemurafenib -0.125 | [5] -0.097 | givinostat 0.213
